Over roughly 68,000 sequences, “fluorescence intensity (a.u.)” has its median near 9,100; the highest 2% begin near 16,000. Only a selection was taken, and the highest values are over-represented in it overall.

Sequence of OsWRKY34 (Q0JBA9 entry or part of it): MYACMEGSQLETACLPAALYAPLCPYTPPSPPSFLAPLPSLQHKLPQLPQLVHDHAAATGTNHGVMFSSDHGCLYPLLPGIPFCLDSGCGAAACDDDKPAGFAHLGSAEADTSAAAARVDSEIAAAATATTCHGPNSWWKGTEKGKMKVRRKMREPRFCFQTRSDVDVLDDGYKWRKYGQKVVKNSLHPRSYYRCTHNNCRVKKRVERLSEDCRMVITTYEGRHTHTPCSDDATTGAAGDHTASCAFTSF

The target of this assay is OsWRKY34 (Oryza sativa, UniProt Q0JBA9 1-250). The experiment in a line: protein-binding microarray (RPBM); PBS, 2% BSA, 51.3 ng/ul salmon testes DNA, 50 uM zinc acetate, 200 nM TF, 25 C, 1 h; high values mean tight binding. The following applies: protein: recombinant; tags: N-terminal polyhistidine and DsRed monomer fusion (pET32a); label: CyDye5-dUTP incorporated in the synthesized complementary strand; 3' TTTTT single-stranded linker to array surface; dsDNA, one strand shown. The method, boiled down:
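In PBS with 2% BSA, salmon testes DNA and 50 µM zinc acetate, 200 nM protein was incubated on a custom Agilent array at 25 °C for 1 h and then washed off. The array had been made double-stranded by primer extension with Cy5-dUTP and blocked with 2% BSA. The proteins were transcription factors fused N-terminally to polyhistidine and DsRed, expressed in E. coli BL21-CodonPlus and purified on Ni–NTA. The binding signal is per-feature fluorescence intensity (arbitrary units) from an Axon 4000B scanner.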
For “TTGCGTTTTGGGTGGTGAATTTTGATTTTGATTCTTTTTTCGGAGTCACCTAGTGCAG”, the binding signal was 12700 fluorescence intensity (a.u.).
Consider “CATGGGAATTTTGGTGGGATGGGGATGGAGAATTGAGCAACGGAGTCACCTAGTGCAG”, for which the binding signal was 8700 fluorescence intensity (a.u.).
Regarding “TTGATTTTGCTCGTGGTGTGTGTTTGTGTTTGGTATGGTTCGGAGTCACCTAGTGCAG”, the binding signal was 18400 fluorescence intensity (a.u.).
Turning to “ACATGGGAATTTTGGTGGGATGGGGATGGGGATGGGGAATCGGAGTCACCTAGTGCAG”, the binding signal was 34000 fluorescence intensity (a.u.).
“ACATGGGAATTTTGGTGGGATGGGGATGGGGAATTGACCTCGGAGTCACCTAGTGCAG”: the binding signal was 14100 fluorescence intensity (a.u.).
Then “CTTCTTCCACTTGAAGCTTTTTCTCTCTTGGTCTTATCCTCGGAGTCACCTAGTGCAG”, with 9690 fluorescence intensity (a.u.); and “GGGGCGGCAGTGGATGGCGGTTGGGCGGCGGTGCGGGGAGCGGAGTCACCTAGTGCAG”, with 12200 fluorescence intensity (a.u.); and “ACCCCGACCATCTCCCACCATCGGAGGAGACGCTCAAACTCGGAGTCACCTAGTGCAG”, with 8340 fluorescence intensity (a.u.).
As for “ATCTCTCTCATATTCCTTCGATCTGCAGCTTGTACGTTGGCGGAGTCACCTAGTGCAG”, the figure is 14500 fluorescence intensity (a.u.); as for “ACGTTGTTTGTGTCACGCTTCTCAAATCCCTTGGTGTTCTCGGAGTCACCTAGTGCAG”, 11700 fluorescence intensity (a.u.); as for “ATCCTGTATCGTCCAGAATGCTTCTTCCATCCTAATCACCCGGAGTCACCTAGTGCAG”, 9220 fluorescence intensity (a.u.).
As for “CCTTAGTCAGCCTCTGCTTCTGCTCCGTGCTCGCCGGCGCCGGAGTCACCTAGTGCAG”, the figure is 12600 fluorescence intensity (a.u.).
As to “CACCTCCCCGCCCACCATTCCCACTTTCGCCCACACACACCGGAGTCACCTAGTGCAG”, the binding signal was 9570 fluorescence intensity (a.u.).
As for “GCCGTTGACTTTTTATTACATGTTTGACCGTTCGTCTTATCGGAGTCACCTAGTGCAG”, the figure is 62900 fluorescence intensity (a.u.).
Then “CTTCTGCTCTCTAGCTAGCCTTCTTCCTATTGGAAGCTTCCGGAGTCACCTAGTGCAG”, with 9230 fluorescence intensity (a.u.); and “TACCTACTTTCTCATCTTAAGCAATCACTTCGACTTTAATCGGAGTCACCTAGTGCAG”, with 9820 fluorescence intensity (a.u.); and “TTCCTGCTCTGTCCGTGCTCGACTCAATTCATTGTCAACCCGGAGTCACCTAGTGCAG”, with 8690 fluorescence intensity (a.u.).
Then “CACCGTTGATTTTTTAGCACATGTTTGACCGTTCGTCTTACGGAGTCACCTAGTGCAG”, with 12900 fluorescence intensity (a.u.).
Consider “GAGGAGAGGCGGGGTGAGACGGGACGGGAGGGTGGCGATGCGGAGTCACCTAGTGCAG”, for which the binding signal is 9530 fluorescence intensity (a.u.).
Then “TGTTAACTTTTTAGTACGTGTTTGACTATTCGTTTTATTCCGGAGTCACCTAGTGCAG”, with 12800 fluorescence intensity (a.u.); and “TTTTCTTCTTTCTTTCTCTCTGTCTTGTTCAATTTTTTCTCGGAGTCACCTAGTGCAG”, with 11800 fluorescence intensity (a.u.); and “AATCTATCCCAGCCTAAATCTCACTGTTTCATGCACAACTCGGAGTCACCTAGTGCAG”, with 8350 fluorescence intensity (a.u.).
Regarding “CTCCGTTATCGTTTGACTTTCTTTTCATTAATATTTTAAACGGAGTCACCTAGTGCAG”, the binding signal was 15600 fluorescence intensity (a.u.).
As for “AGCTTCTTTTTCTGTGATAGCAATACTGCCTCGAGGAGGACGGAGTCACCTAGTGCAG”, the figure is 8950 fluorescence intensity (a.u.); as for “GGCTGCTTCAGGGGCGTGGGAGAGGTTTGGGGTTGGTTCACGGAGTCACCTAGTGCAG”, 16000 fluorescence intensity (a.u.).
As for “CTCTAATTTTCTTTGCGTGTTCCATCATCAATATGGTATTCGGAGTCACCTAGTGCAG”, the figure is 10700 fluorescence intensity (a.u.); as for “TTCTTGCTAGTTCTTGTAGTATCTGGTTCTTGCTAGTTCTCGGAGTCACCTAGTGCAG”, 10800 fluorescence intensity (a.u.).
As for “ATCTTTTTACCCAATTCTTGATCACTCTTCTTGGTCGTTCCGGAGTCACCTAGTGCAG”, the figure is 8060 fluorescence intensity (a.u.); as for “AATAGATGACGTTGTTGACTTTTTCTCATATGTTTGACCACGGAGTCACCTAGTGCAG”, 13000 fluorescence intensity (a.u.); as for “TGGCGGATTGATCTGGAGGTGGGCTTGTTGGGGTTGCTGTCGGAGTCACCTAGTGCAG”, 18200 fluorescence intensity (a.u.).
As for “TCATTGACTTTTCGATCAACGTTTGACCATTTGTTTTATTCGGAGTCACCTAGTGCAG”, the binding signal is 16700 fluorescence intensity (a.u.).
As for “ACGACGAGGAGGCGGTGGTGGTCGTGCGCGGGGAGGAGTCCGGAGTCACCTAGTGCAG”, the figure is 9310 fluorescence intensity (a.u.); as for “AGTACTCCCTCCGTTTCTAAATATTTGACACCGTTGACTTCGGAGTCACCTAGTGCAG”, 12700 fluorescence intensity (a.u.).
Turning to “TCTCCAGCTTTTTTCTGTTCCTCTGGTCTTGATTCTTGAACGGAGTCACCTAGTGCAG”, the binding signal is 18200 fluorescence intensity (a.u.).
Turning to “CGTTGGGAGTTGGGAGGGATGGGTGGTGCATCAAGATTGACGGAGTCACCTAGTGCAG”, the binding signal was 23500 fluorescence intensity (a.u.).
Turning to “GGTGGCGGGGCATCTCGCCGCCGACGGCTCGAGGAGGAAACGGAGTCACCTAGTGCAG”, the binding signal was 18400 fluorescence intensity (a.u.).
As for “CCCTAAATATTTGACACCGTTGACTTTTTTAAATATGTTTCGGAGTCACCTAGTGCAG”, the figure is 39600 fluorescence intensity (a.u.); as for “CTTAGTTCTCCGCGCTATTCACTTCTGCGCCGTCGCTTTTCGGAGTCACCTAGTGCAG”, 8640 fluorescence intensity (a.u.); as for “TCAAAATATTTGACACCGTTGACTTTTTAGGACGTGTTTACGGAGTCACCTAGTGCAG”, 24900 fluorescence intensity (a.u.).
As for “CACTATTCACGTTTAACGTTTGACCGTTCTTCTTATTTGACGGAGTCACCTAGTGCAG”, the figure is 10300 fluorescence intensity (a.u.); as for “TTTGATCTTGTGGTGGTTTGGGTGATCGGTGGCGATGGGGCGGAGTCACCTAGTGCAG”, 11000 fluorescence intensity (a.u.); as for “GCTTTCTGTGGTGCATTCTATATTTTTTATATATTATTATCGGAGTCACCTAGTGCAG”, 16400 fluorescence intensity (a.u.).
Then “ATGTATAACACTGTTGACTTTTTAAGATATATTTGATCATCGGAGTCACCTAGTGCAG”, with 15900 fluorescence intensity (a.u.); and “ATCGGCGCCGTCGACCGCGACCACCCTGCCGCCGAGCGCCCGGAGTCACCTAGTGCAG”, with 10300 fluorescence intensity (a.u.).
